Reference: ChEMBL document CHEMBL4513143, “CO-ADD screening of University of Natural Resources and Life (Austria) compounds”
Entries with a potency or affinity are not part of this list.

tested on: Klebsiella pneumoniae; settings: Concentration 32 ug.mL-1; ASSAY_TEST Inhibition of Bacterial Growth; detection method Absorption (OD600); MEDIA CAMHB; plate type 384well; NBS; CORNING #3640; time 18 hr

Compound | Inhibition [%]
OC[C@@H](O)[C@H]1OC(O)C[C@@H](O)[C@@H]1O (stereo not given in full) | 30.82
CCN(CC)CC.C[C@H](CC1O[C@H]([C@@H](O)CO)[C@@H](O)[C@H](O)[C@@H]1O)OP(=O)(O)OC[C@H]1O[C@@H](n2cnc3c(N)ncnc32)[C@H](O)[C@@H]1O (stereo not given in full) | 21.04
N.O=C(O)C1(O)C[C@@H](O)[C@H](O)[C@@H]([C@@H](O)CO)O1 (stereo not given in full) | 28.17
CCN(CC)CC.C[C@H](CC1O[C@H]([C@@H](O)CO)[C@@H](O)[C@H](O)[C@@H]1O)OP(=O)(O)O (stereo not given in full) | 38.35
CCN(CC)CC.C[C@@H](CC1O[C@H]([C@H](O)CO)[C@@H](O)[C@H](O)[C@@H]1O)OP(=O)(O)OC[C@H]1O[C@@H](n2cnc3c(N)ncnc32)[C@H](O)[C@@H]1O (stereo not given in full) | 9.8
CCN(CC)CC.C[C@H](CC1O[C@H]([C@H](O)CO)[C@@H](O)[C@H](O)[C@@H]1O)OP(=O)(O)OC[C@H]1O[C@@H](n2cnc3c(N)ncnc32)[C@H](O)[C@@H]1O (stereo not given in full) | 32.34
CCN(CC)CC.C[C@@H](CC1O[C@H]([C@@H](O)CO)[C@@H](O)[C@H](O)[C@@H]1O)OP(=O)(O)OC[C@H]1O[C@@H](n2cnc3c(N)ncnc32)[C@H](O)[C@@H]1O (stereo not given in full) | 27.9
CC(=O)CC1O[C@H]([C@@H](O)CO)[C@@H](O)[C@H](O)[C@@H]1O (stereo not given in full) | 30.36
CCN(CC)CC.C[C@@H](CC1O[C@H]([C@@H](O)CO)[C@@H](O)[C@H](O)[C@@H]1O)OP(=O)(O)O (stereo not given in full) | 41.76
CCN(CC)CC.O=P(O)(O)OC1C[C@@H](O)[C@H](O)[C@@H]([C@H](O)CO)O1 (stereo not given in full) | 34.69
